Each structure is given as a SMILES string. Inconclusive results are not listed. Unmarked numbers belong to inactive results. Calls come from the whole dose curve.
% is set by controls: 0 for no effect and ±100 for the full control effect.

This experiment in a line: qHTS assay to identify small molecule antagonists of the sonic hedgehog signaling (Shh) pathway (AID 1259369). Note: nearly all actives have a fitted effect of over 45% in size. As to conditions: NIH/3T3 Gli1-Luc reporter, Shh antagonist, luminescence 24 h; series mostly up to 92.4 µM; activity change, negative = inhibition: at the top concentration. An excerpt: U.S. Tox21 Program National Center for Advancing Translational Sciences [NCATS] NIH Chemical Genomics Center [NCGC] U.S. Environmental Protection Agency [EPA] National Institutes of Environmental Health Sciences [NIEHS] National Toxicology Program [NTP] U.S. Food and Drug Administration [FDA] Tox21 Assay Overview: The sonic hedgehog (Shh) pathway is essential for normal embryonic development. Dysregulation of the Shh pathway can cause severe developmental defects in organs. Therefore chemicals that interfere with the pathway are potential developmental toxicants. A cell line designated 3T3Gli1-Luc (DMB/OARSA/CFSAN/FDA, Laurel, MD), a NIH/3T3 derived clone containing stably integrated Gli1-Luc reporter is used to detect chemical interference of the Shh pathway, by changes in the expression of the firefly Luc gene under the control of the Gli1 transcriptional response element. This cell line was used to screen Tox21 libraries for identifying and prioritizing the potential developmental toxicants that interfere Shh pathway. Conditioned medium-stimulated mode was used to screen for chemicals inhibiting Shh signaling.
Tox21 Assay Protocol Summary: 3T3 Gli1-Luc cells were dispensed at 2,000 per well in 5uL of culture medium into white solid bottom 1536-well plates (Greiner Bio-One, Monroe, NC) using a Multidrop Combi (Thermo Scientific, Waltham, MA) dispenser. The assay plates were incubated at 37 C and 5% CO2 for 4hr, and then 23nL of compounds dissolved in DMSO and positive control were transferred using a Pintool station (Wako, San Diego, CA). The compound transfer was followed by the addition of 1ul conditioned medium or assay buffer using two separate tips of Flying Reagent Dispenser (FRD, Aurora Discovery, San Diego, CA). The assay plates were incubated at 37C and 5% CO2 for 24hr. For luciferase read, 4uL of Amplite Luciferase reporter gene assay reagent (AAT Bioquest, Inc. Sunnyvale, CA) was added to each well of the assay plates using FRD and incubated at room temperature for 30min. The luminescence signal was measured using a ViewLux plate reader (Perkin Elmer, Shelton, CT).
(In general: In qHTS, concentration-response curves come from the screen itself.)
On to `CO/N=C(\C(=O)O)c1csc(NC(=O)CCl)n1`, for which the “activity change, negative = inhibition” value is 11.6% [at 42.5 µM].

On to `C[C@@H]1CCC[C@H](C)N1CCCC(O)(c1ccccc1)c1ccccn1` (stereo not given in full), for which the “activity change, negative = inhibition” value was 13.7% [at 42.5 µM].

`CCOC(=O)c1ccc(N(C)C)cc1`: the “activity change, negative = inhibition” value was -0.0711%.

As for `C[Si](C)(C)O[Si](O)(O)O`, the “activity change, negative = inhibition” value is -32.8%.

As for `CC(=O)SC[C@@H](C)C(=O)N1CCC[C@H]1C(=O)N[C@@H](Cc1ccccc1)C(=O)O`, the “activity change, negative = inhibition” value is 20.7% [at 42.5 µM].

With `N#CC1(N)CCCCC1`, the “activity change, negative = inhibition” value is 22.5%.

On to `C/C(Cl)=C/CCl`, for which the “activity change, negative = inhibition” value was 1.94%.

As for `CC(C)(C)NCC(O)COc1cccc2c1CCC(=O)N2` (stereo not given), the “activity change, negative = inhibition” value is 5.8% [at 42.5 µM].

`CCOC(=O)COc1ccc2c(C)c(CCN(CC)CC)c(=O)oc2c1Cl`: the “activity change, negative = inhibition” value is -26.1% [at 42.5 µM].

As to `O=S(=O)(O)c1cc(I)c(O)c2ncccc12`, the “activity change, negative = inhibition” value is 15.9% [at 42.5 µM].

Consider `COc1ccccc1N1CCN(CC(O)COc2cc(OC)c(OC)c(OC)c2)CC1` (stereo not given), for which the “activity change, negative = inhibition” value was 4.97% [at 42.5 µM].

In the case of `CCCCCCC(O)CO` (stereo not given), the “activity change, negative = inhibition” value is -13.8%.

In the case of `CCCC(C)C(O)CC` (stereo not given), the “activity change, negative = inhibition” value is 5.55%.

Regarding `CNCCc1ccccn1`, the “activity change, negative = inhibition” value is 9.63% [at 42.5 µM].

As for `CCCOc1ccc(C(=O)OCCN(CC)CC)cc1N`, the “activity change, negative = inhibition” value is -1.67% [at 42.5 µM].

In the case of `COC(=O)c1ccc(C(=O)O)cc1`, the “activity change, negative = inhibition” value is 26.9%.

As for `Cc1ccc(NC(N)=O)cc1`, the “activity change, negative = inhibition” value is -22.1%.

`CCO[Si](CC(C)C)(OCC)OCC`: the “activity change, negative = inhibition” value was -25.4%.

As for `N#Cc1ccccc1C#N`, the “activity change, negative = inhibition” value was 3.33%.

For the molecule `CCCCCCCC(=O)N(C)C`, the “activity change, negative = inhibition” value was 38.5%.

`C/C=C/C(=O)CCCC`: the “activity change, negative = inhibition” value was -1.21%.

Take `CC1=C(O)C(=O)CO1`: the “activity change, negative = inhibition” value is -11.4%.

For the molecule `CC(C)(Sc1cc(C(C)(C)C)c(O)c(C(C)(C)C)c1)Sc1cc(C(C)(C)C)c(O)c(C(C)(C)C)c1`, the “activity change, negative = inhibition” value is 27.7% [at 42.5 µM].

`CC(O)CCCCn1c(=O)c2c(ncn2C)n(C)c1=O` (stereo not given): the “activity change, negative = inhibition” value was -15% [at 42.5 µM].

On to `O=C(OOC(=O)c1ccccc1)c1ccccc1`, for which the “activity change, negative = inhibition” value was 31.2% [at 42.5 µM].

Consider `C=CCCCCCCCCOC(C)=O`, for which the “activity change, negative = inhibition” value was -0.676%.

In the case of `BrCCOc1ccccc1`, the “activity change, negative = inhibition” value is 0.686%.

As to `Clc1cc(Cl)c(Cl)c(Cl)c1Cl`, the “activity change, negative = inhibition” value is 12.6%.

In the case of `COc1ccc(Cl)cc1C`, the “activity change, negative = inhibition” value is -0.879%.

Consider `CCCCCCCCOCCC#N`, for which the “activity change, negative = inhibition” value is 15.6%.

Take `COc1cc(C(=O)NC2CCCNC2)cc(OC)c1OC` (stereo not given): the “activity change, negative = inhibition” value is -9.16% [at 42.5 µM].

On to `N[C@H]1C(O)O[C@H](CO)[C@@H](O)[C@@H]1O` (stereo not given in full), for which the “activity change, negative = inhibition” value was 25% [at 42.5 µM].

Regarding `Clc1ccc2c(c1)Nc1ccccc1S2`, the “activity change, negative = inhibition” value was 7.18% [at 42.5 µM].

In the case of `NC[C@H]1O[C@H](O[C@H]2[C@H](O)[C@@H](O[C@H]3O[C@H](CO)[C@@H](O)[C@H](N)[C@H]3O)[C@H](N)C[C@@H]2N)[C@H](N)[C@@H](O)[C@@H]1O`, the activity change, negative = inhibition is 16.7% [at 19 µM].

On to `CCCCCCCCCCCCCCCC(=O)OC`, for which the activity change, negative = inhibition was 21.4% [at 19 µM].

As for `C/C(=N\O)c1ccc(OCC(=O)N2CCCCC2)cc1`, the “activity change, negative = inhibition” value is 55.7% [at 42.5 µM].

As to `COC(=O)c1ccccc1Cl`, the “activity change, negative = inhibition” value is 6.41%.

As to `CC1(C)C(=O)C(C)(C)C1=O`, the “activity change, negative = inhibition” value is 0%.

As for `O=C(O)COc1ccc2ccccc2c1`, the “activity change, negative = inhibition” value was -0.523%.

For `CCCCCCCCCCCCCCBr`, the “activity change, negative = inhibition” value was 6.36%.

Source of the values: PubChem BioAssay (Tox21).
